Bioassay records: PubChem BioAssay, Broad Institute
Hits are enriched below; roughly 3.7% of the tested compounds scored in any of these assays.
AF4-AF9 inh – inhibitors of AF4 peptide binding to AF9, primary screen, biochemical, AlphaScreen, biotin-AF4 peptide, FLAG-AF9, single point; Protein AF-9 (Homo sapiens), P42568; 350,000 compounds, 0.47% hits; inhibition, % at 10 µM;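 active means every replicate reaching a set inhibition limit, whatever the replicate mean, cut at about 25% in these data; inconclusive means mean inhibition reaches that limit but some replicates miss it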;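 further: 0% = plate neutral control median and 100% = total signal loss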
Target sequence (P42568 whole entry, looked up): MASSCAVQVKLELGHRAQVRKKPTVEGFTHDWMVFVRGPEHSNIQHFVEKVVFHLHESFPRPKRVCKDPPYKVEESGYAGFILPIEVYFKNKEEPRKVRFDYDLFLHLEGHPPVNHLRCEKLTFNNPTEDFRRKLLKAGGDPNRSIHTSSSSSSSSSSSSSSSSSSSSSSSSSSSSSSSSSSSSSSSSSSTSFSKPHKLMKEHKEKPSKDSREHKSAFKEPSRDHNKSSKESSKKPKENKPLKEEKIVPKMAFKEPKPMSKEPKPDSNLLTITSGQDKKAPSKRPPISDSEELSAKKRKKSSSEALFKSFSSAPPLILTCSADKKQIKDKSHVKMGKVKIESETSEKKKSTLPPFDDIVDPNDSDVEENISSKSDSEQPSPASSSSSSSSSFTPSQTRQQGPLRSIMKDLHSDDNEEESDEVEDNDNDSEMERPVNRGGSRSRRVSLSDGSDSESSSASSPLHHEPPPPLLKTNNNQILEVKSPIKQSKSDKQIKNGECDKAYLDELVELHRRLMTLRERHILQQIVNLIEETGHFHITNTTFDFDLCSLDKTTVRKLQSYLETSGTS
Ecoli rRNA inh – reduced GFP signal of wild-type E. coli, primary screen, bacterial rRNA inhibitor project, GFP/RFP fluorescence, OD600, single point; E. coli WT GFP vs humanized-ribosome RFP mutants, 24 h; stronger effect = lower value; DMSO median 0, no signal -100; 350,000 compounds, 1.6% hits; GFP signal change (wild-type ribosome), % (concentration not given with the values);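 active means significant combined selectivity score with lowered wild-type GFP, culture density cut under 30%, mutant RFP and density less affected; inactive means any of these conditions unmet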
MITF act – activators of MITF-driven TRPM1 promoter reporter, primary screen, cell-based, SK-MEL-5, luciferase, single point; SK-MEL-5 TRPM1-promoter luciferase, 24 h; % of positive control, neutral wells = 0; activation, % at 12.5 µM; 300,000 compounds, 0.75% hits; AID 588334, 2011;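 active means mean activation of at least 80% with every replicate also reaching 80%; inconclusive means mean reaches 80% but some replicate falls short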;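 further: 0% = neutral control wells and 100% = parthenolide positive control wells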
Wnt bcat act – Wnt/beta-catenin pathway activators, primary screen, cell-based, plate reader, single point; Wnt/beta-catenin reporter cell assay, activator; activation, % at 9.35 µM; 300,000 compounds, 1.2% hits; AID 743398, 2014; in the data active means activation above about 30%, passing the limit was not always enough; inconclusive means no clear call, values can overlap the other calls;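 further: 0% = neutral control wells and 100% = positive control wells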
esBAF inh – Bmi1 luciferase reporter increase in mESCs, primary screen, esBAF inhibitor project, mouse ES cells, Bmi1 luciferase knock-in, single point | 24 h; 100% = twice the neutral-well signal | reporter increase, % at 12.5 µM | 350,000 compounds, 2% hits | AID 602393, 2012; in the data active means activation above about 40%; inconclusive means no clear call, values can overlap the other calls;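 further: 0% = median of the plate's neutral control wells and 100% = double that signal; a rise in the Bmi1 reporter signal indicates esBAF inhibition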
Active calls of the source: *; ? = inconclusive; / = no result given.

SMILES	AF4-AF9 inh	Ecoli rRNA inh	MITF act	Wnt bcat act	esBAF inh
COc1ccc(O)c(-c2cc(-c3ccc(F)cc3)n[nH]2)c1	6.5	-14.0	41.6	?	71.9*
CN(C)c1ccc(C(O)c2cc3ccccc3s2)cc1 (configuration not stated)	5.0	-1.9	18.2	-1.7	52.0*
Cc1ccc(C(=O)Nc2ccccc2Oc2ccccc2)o1	1.4	-46.4	-4.8	-1.2	/
Cc1nc(OCC(C)C)c2sc3nc4c(cc3c2n1)COC(C)(C)C4	2.4	5.9	/	51.6*	/
CCOC(=O)/C=C1/N(C)c2ccccc2C1(C)C	4.3	12.1	16.2	41.2*	-0.4
COc1cc2c(cc1OC)C(=O)N1[C@H]3c4cc(C)ccc4OC[C@@H]3[C@H](c3ccccc3)[C@]1(C)C(=O)N2	5.4	12.1	-18.5	-9.6	-5.9
CC(C)(c1ccccc1)c1ccc(OCc2ccc(C(=O)O)o2)cc1	-0.9	-45.7	88.0*	38.2*	-2.3
Cc1nc(C(C)NC(=O)CCc2nnc(CCCc3ccccc3)o2)c(C)s1 (configuration not stated)	-2.3	16.2	99.6*	64.0*	70.0*
COc1ccc(OCC(=O)N2CCc3ccccc3C2)cc1	-2.1	4.1	-8.0	1.4	-0.3
Cc1ccnc(NC(=O)c2cccc(S(=O)(=O)N3CCCc4ccccc43)c2)c1	-2.9	-13.5	88.4*	29.9	/
Clc1ccc(-c2nnc(-c3ccccc3Cl)o2)cc1	/	/	38.1	/	-10.2
O=C(Cc1coc2ccc3ccccc3c12)NC1CCCc2ccccc21 (configuration not stated)	2.4	-17.9	-2.7	-0.6	/
O=C(Nc1cc(-c2ccccc2)[nH]n1)c1ccccc1	0.5	/	/	43.3*	/
CCCn1nc2cc(C(=O)NCCc3cccs3)ccc2c1OCC	0.1	6.7	70.9	18.5	72.1*
C[C@@H]1CCCCO[C@H](CN(C)C(=O)Nc2ccc(C(F)(F)F)cc2)[C@H](C)CN([C@@H](C)CO)C(=O)c2cc(NC(=O)Nc3ccccc3)ccc2O1	-3.6	0.9	/	/	-1.4
CCOc1cnc(-c2ccc(Cl)cc2)o1	/	/	63.5	/	/
COc1ccc2c3n([n+]([O-])c2c1)CCN=C3c1ccc(Cl)cc1	6.0	-6.6	15.3	9.2	41.5*
CC(=O)Oc1cc2cccc(OC(C)=O)c(=O)c2c(OC(C)=O)c1OC(C)=O	/	/	-26.1	/	-18.7
COc1cccc(S(=O)(=O)N2CC3(CN(C(=O)Nc4ccc(F)cc4)[C@H](CO)c4[nH]c5cc(OC)ccc5c43)C2)c1	1.3	-0.1	/	/	/
CCCCSC1(SCCCC)N=C(N)C2(C#N)C(c3ccccc3)NC(C)=CC12C#N (configuration not stated)	/	/	-23.0	/	22.4
O=C(Nc1cccc(-c2csc(Nc3ccc(Cl)cc3)n2)c1)c1ccccc1	/	-0.2	29.1	5.6	18.9
COc1ccc(OC)c(NC(=O)C(=S)NC2CCCCC2)c1	10.9	-4.2	-4.9	-2.3	/
COCCNc1nc2cc(-c3ccccc3OC)sc2c(=O)n1C	-1.7	/	/	/	1.1
COC(=O)c1sccc1NC(=O)c1ccc(C)s1	/	/	/	34.3*	12.5
CC(C)N(C(=O)[C@H]1C[C@H](CC(=O)NCCCN(C)C)C(=O)N2CCc3c([nH]c4cc(-c5ccco5)ccc34)[C@]12C)C(C)C	29.4*	-34.7	-72.0	0.7	1.7
SMILES	AF4-AF9 inh	Ecoli rRNA inh	MITF act	Wnt bcat act	esBAF inh
COC(=O)CN(n1cnnc1)S(=O)(=O)c1ccccc1	/	/	-1.3	/	-7.2
CCOC(=O)N1CCN(c2ccc(C(C)=O)cc2F)CC1	/	/	-7.0	-5.9	6.1
CCCCCCCNC(=O)C1(CC2CC(c3ccccc3)=NO2)CCN(C(=O)OC(C)(C)C)CC1 (configuration not stated)	2.0	9.6	51.2	13.2	62.0*
COc1cc(C(C[N+](=O)[O-])c2c(C)[nH]c3ccccc23)ccc1O (configuration not stated)	9.7	-13.0	-15.1	1.2	/
O=C(NC(=S)Nc1ccc2nc[nH]c2c1)c1ccccc1	3.8	4.8	101.8*	17.4	55.4*
Cc1ccc(O)c(NC(=O)CCC2CCCCC2)c1	/	/	83.9*	/	/
N=c1c2c(n(Cc3ccc(F)cc3)c3c1CCC3)CCCC2	-0.7	-31.0*	-31.9	-0.7	/
COc1cc(OC)cc(-c2noc(-c3csc([C@@H]4C[C@H](O)[C@@H](CO)O4)n3)n2)c1	2.0	-9.4	/	-3.5	48.1*
CN(CCNC(=O)c1cn(C)c2ccc(S(=O)(=O)N3CCCC3)cc2c1=O)CCc1ccccc1	-19.7	14.1	4.6	-0.2	-4.4
Cc1nc2ccc(NC(=O)c3cncc(Br)c3)cc2s1	6.1	-1.7	92.5*	18.1	5.6
COc1nc(C)ccc1-c1noc(-c2cccs2)n1	-4.2	13.5	/	-3.5	/
CCCC(=O)NC(c1ccc(C(C)C)cc1)c1ccc2cccnc2c1O (configuration not stated)	-1.4	3.9	/	-4.9	-38.2
O=C(Nc1ccccc1)c1cc2ccccc2c(=O)s1	-4.9	11.2	77.1	/	/
COc1cccc(NC(=O)CN(C)C(=O)c2cc(-c3ccc(F)cc3)nc3ccccc23)c1	1.3	-5.5	24.3	-3.5	/
C[C@H]1CCCCO[C@H](CN(C)S(=O)(=O)c2ccc(F)cc2)[C@@H](C)CN([C@@H](C)CO)C(=O)c2cc(NC(=O)c3ccccc3)ccc2O1	0.4	-0.6	/	/	3.2
CCC(=O)Nc1cccc(NC(=S)NC(=O)c2ccc(C)cc2)c1	-1.1	-1.2	46.8	-7.5	96.0*
Cc1ccc2nc(NC(=O)CCNS(=O)(=O)c3ccc(Br)s3)sc2c1	11.5	-55.2	12.4	0.9	14.3
COc1ccccc1N(CC(=O)Nc1ccccc1)S(=O)(=O)c1cccs1	?	-8.5	15.5	7.5	18.5
COc1ccc(OC)c2sc(NC(=O)C3=COCCO3)nc12	-4.1	7.7	10.2	5.4	5.9
O=C(Cc1cccc2ccccc12)Nc1ccccc1	-3.3	4.0	3.8	0.1	/
Cc1ccc(NC(=S)c2ccc3ccccc3n2)c(C)c1	-1.6	19.6	25.2	28.2	53.0*
O=C(NCCCCc1ccccc1)C1CC(c2cccc(F)c2)=NO1 (configuration not stated)	0.2	0.2	3.0	-1.0	-3.4
Cc1cc(C)n(/C(=C\N(C)C)C(=O)c2ccc(Cl)cc2)n1	-0.7	11.0	8.9	-0.4	-1.8
Cc1oc(-c2ccc(-c3ccccc3)cc2)nc1CN(CCO)C(C)C	5.3	-11.0	36.0	11.6	59.8*
O=[N+]([O-])c1ccc(N/N=C\c2cccnc2)nc1	-0.4	/	99.0*	9.1	/
NC(=O)c1ccccc1NC(=O)/C=C/c1ccccc1	/	/	26.0	73.7*	/
O=C(NCCc1ccccc1)c1cccc(NC(=O)C2CC2)c1	-1.7	-9.3	60.7	-0.2	51.9*
CN1CCS/C1=C/C=C1\SC(=S)N(CC(=O)O)C1=O	-1.0	30.7	8.7	-2.5	-11.3
Cc1ccc2nc(SCC(=O)Nc3ccccc3N3CCOCC3)c(C#N)cc2c1	/	/	-23.6	/	-2.9
